# In PubChem BioAssay AID1508622 (National Center for Advancing Translational Sciences (NCATS), 2021):
# Unmarked numbers belong to inactive results. Activity calls are given as the source filed them. The call rests on the fitted dose curve; in most records, active means well fitted activation curve with a large enough effect; inconclusive means small, poorly fitted or top-dose-only effect; inactive means no such curve, though single readings can be large or run the other way.
# Assay: Confirmatory qHTS for Identification of Small Molecule Activators of Huntingtin-Antisense Promoter Activity
# Conditions: HEK293 HTT-AS promoter firefly luciferase reporter, 24 h; series mostly up to 57.5 µM; activity change, positive = activation: at the top concentration
# In short: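 Plated reporter HEK293 cells (24 h) received library compounds at up to 57.5 uM final or 50 uM PTC124, incubated 24 h at 37C; firefly luciferase luminescence was then recorded with Dual-Glo reagent.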
# Potency means the concentration at half of the fitted maximal effect.
Structure (SMILES),"activity change, positive = activation [%]",Potency
O=C(c1ccc2c(c1)N(Cc1ccccc1)C(=O)c1ccccc1S2(=O)=O)N1CCCCCC1,-30.5,
CC(C)c1ccc(NC(=O)c2ccc(F)c(S(=O)(=O)N3CCCCCC3)c2)cc1,-29.2,
Cc1ccc(Cl)cc1N1CCN(C(=O)c2cnc(N3CCOCC3)c3ccccc23)CC1,-34.6,
COc1ccc(C(=O)Oc2c(Sc3ccccc3)c(C)nn2-c2ccccc2)c(OC)c1,-31.5,
CC(=O)c1ccc(N2CCN(c3ncnc4c3cnn4-c3cc(Cl)ccc3C)CC2)cc1,-49.9,
O=C(C=Cc1ccc(O)cc1)c1ccc(O)cc1O,17.4,
CCN(c1ccccc1)S(=O)(=O)c1cc(C(=O)Nc2ccc(Br)cc2)ccc1F,-66.2,
CCN1C(=O)c2ccccc2Sc2ccc(NC(=O)Nc3cccc([N+](=O)[O-])c3C)cc21,-50.4,
Cc1ccc(N2C(=O)C(CC(=O)Nc3ccccc3)N(CCC3=CCCCC3)C2=O)cc1 (stereo unspecified),,6.75 µM (active)
COc1ccc(N2CCN(CCCNC(=O)c3c(C)nn(-c4ccc(F)cc4)c3-n3cccc3)CC2)cc1,-48.9,
O=C(c1ccc(CS(=O)c2ccccc2Cl)o1)N1CCN(c2cccc(C(F)(F)F)c2)CC1 (stereo unspecified),-54,
Cc1cccc(NC(=O)c2cnn(-c3ccccc3)c2-n2cccc2)c1C,-33.2,
COc1ccc(Cl)cc1C1CC(=O)Nc2cc3c(cc21)OCCO3 (stereo unspecified),-63.7,
CCc1cccc(NC(=O)CSc2nc3ccsc3c(=O)n2CC)c1,-47.7,
Cc1oc(-c2ccc(C(=O)NCc3ccccc3F)cc2)nc1COc1ccccc1,-31,
CCOc1cc(C(=O)Nc2ccc3oc(-c4ccc(CC)cc4)nc3c2)cc(OCC)c1OCC,-13.9,
